From PubChem BioAssay AID1851 (National Center for Advancing Translational Sciences (NCATS), 2009)
The whole screen tested about 16,000 compounds, of which about 5,100 (32%) were called active. Roughly 25% stayed inconclusive and do not appear here. Calls follow the shape of the dose curve; as a rule, active = well fitted curve in the direction sought with a large enough effect; inconclusive = small, poorly fitted or top-dose-only effect, or effect the other way; inactive = no such curve, though single readings can be large or run the other way. The list shows a part of the results.

These molecules were tested against Cytochrome P450 3A4 (Homo sapiens) (UniProt P08684) (assay: Cytochrome panel assay with activity outcomes). Conditions: recombinant CYP, pro-luciferin dealkylation, luminescence, p450-cyp3a4; series mostly up to 57.1 µM; activity, negative = inhibition: at the top concentration.
Cytochrome P450 3A4 (Homo sapiens), sequence (P08684 whole entry, looked up): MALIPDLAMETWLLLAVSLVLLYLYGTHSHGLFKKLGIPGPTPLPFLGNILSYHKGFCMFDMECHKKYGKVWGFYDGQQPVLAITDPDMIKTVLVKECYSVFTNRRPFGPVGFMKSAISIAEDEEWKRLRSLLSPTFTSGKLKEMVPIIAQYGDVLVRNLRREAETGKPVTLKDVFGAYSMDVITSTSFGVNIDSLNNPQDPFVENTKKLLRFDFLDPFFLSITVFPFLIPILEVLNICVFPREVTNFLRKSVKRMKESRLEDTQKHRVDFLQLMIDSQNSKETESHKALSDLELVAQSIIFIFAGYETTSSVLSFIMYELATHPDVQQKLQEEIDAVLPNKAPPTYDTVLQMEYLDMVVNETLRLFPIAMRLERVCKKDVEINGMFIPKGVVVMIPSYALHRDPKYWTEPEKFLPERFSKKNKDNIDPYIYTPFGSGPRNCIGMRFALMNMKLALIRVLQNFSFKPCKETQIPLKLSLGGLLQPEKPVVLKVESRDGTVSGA
% is scaled to controls: 0 for no effect and ±100 for the full control effect.

Row | Compound | activity, negative = inhibition | AC50
1 | COc1ccc(OC)c(-c2cc(C(=O)O)c3cc4ccccc4cc3n2)c1 | 6% [at 11.4 µM] (inactive) | –
2 | Cc1ccc(C(=O)CSc2nc(C)cc(=O)[nH]2)cc1 | -13.8% (inactive) | –
3 | COc1ccc(NC(=O)CSc2nnc(C3CC3)n2N)cc1 | -8.56% [at 11.4 µM] (inactive) | –
4 | Cn1ccnc1C[C@@](C)(O)c1ccccc1 | -4.26% [at 11.4 µM] (inactive) | –
5 | CC(NC(=O)Cn1cnc([N+](=O)[O-])n1)c1ccccc1 (centres undefined) | 0.0886% (inactive) | –
6 | CCC/C=C(\CCC)C(NS(=O)(=O)c1ccc(Cl)cc1)c1ccc(C(=O)OC)cc1 (centres undefined) | – | 3.98 µM (active)
7 | CS(=O)(=O)Nc1c(O)ccc2c1CCC[C@H]2C1=NCCN1 | -4.57% (inactive) | –
8 | O=C(O)CCC(=O)c1ccc(Cl)cc1 | 1.22% [at 11.4 µM] (inactive) | –
9 | N[C@](CC1c2ccccc2Oc2ccccc21)(C(=O)O)[C@@H]1C[C@@H]1C(=O)O | -17.2% (inactive) | –
10 | Nc1ncnc2c1cnn2-c1ccccc1 | -17.9% (inactive) | –
11 | C=CCOc1c2ccc(C(=O)NC3CCCc4ccccc43)cc2nn1C (centres undefined) | 3.25% [at 2.29 µM] (inactive) | –
12 | COCCn1c(=O)c(C)nc2cnc(Nc3cccc(OC)c3)nc21 | – | 15.8 µM (active)
13 | COn1c(SC(C)C)nc2ccccc2c1=O | 5.93% [at 11.4 µM] (inactive) | –
14 | COc1ccccc1OCCCCCc1c(C)n[nH]c1C | 14.8% (inactive) | –
15 | Cc1cc(CNC(=O)[C@@H]2C[C@H]2[C@@H](NP(=O)(c2ccccc2)c2ccccc2)c2ccccc2)nn1C | – | 0.398 µM (active)
16 | CC1Cc2ccccc2N1C(=O)Cn1c(=O)cc(O)c2ccccc21 (centres undefined) | – | 25.1 µM (active)
17 | Cc1ccc(OC(=O)c2cccc(C(=O)Oc3ccc(C)cn3)n2)nc1 | -2.88% (inactive) | –
18 | CCCCn1nnnc1SCC(=O)N1CCCC1 | -11.6% (inactive) | –
19 | N=C(N)c1ccccc1 | – | inactive
20 | Cc1noc(C)c1-c1nc(N2CCOCC2)c2ccccc2n1 | – | 6.31 µM (active)

Row | Compound | activity, negative = inhibition | AC50
21 | COc1ccc(Cl)cc1NC(=O)C12CCC(C)(C(=O)O1)C2(C)C (centres undefined) | – | 15.8 µM (active)
22 | O=C(CN(Cc1ccco1)C(=O)c1cccc(Cl)c1)Nc1c(Cl)cc(Cl)cc1Cl | – | 11.2 µM (active)
23 | Cc1cccc(CNc2ncnc3ccc(-c4c(C)noc4C)cc23)c1 | – | 0.794 µM (active)
24 | c1ccc(CNc2ncncc2-c2ccoc2)cc1 | – | 2 µM (active)
25 | O=C(O)Cc1c[nH]c2ccc(O)cc12 | -10.9% (inactive) | –
26 | COCCn1c(=O)c(-c2cn(C)c3ccccc23)nc2cnc(Oc3ccc(OC)cc3)nc21 | – | 3.98 µM (active)
27 | C[N+](C)(C)c1ccc([C@H](N)C(=O)O)cc1 | 1.95% [at 11.4 µM] (inactive) | –
28 | CCOc1ccc(-n2c(=O)[nH]cc(C(=O)N3CCCc4ccccc43)c2=O)cc1 | -29.5% (inactive) | –
29 | Cc1nc2c3cnn(-c4ccc(C)c(C)c4)c3ncn2n1 | – | 17.8 µM (active)
30 | Cc1cccc(OCCSCc2nc3ccccc3[nH]2)c1 | – | 7.08 µM (active)
31 | Cn1c(-c2ccc3c(c2)OCO3)cc(=O)c2ccccc21 | – | 10 µM (active)
32 | CCOC(=O)N1CCC(NC(=O)C2CCN(S(=O)(=O)N3CCCC3)CC2)CC1 | -7.25% (inactive) | –
33 | Cc1cnc(CNc2ncncc2-c2ccccc2C)cn1 | – | 1 µM (active)
34 | O=c1ccn(-c2cccc(C(F)(F)F)c2)nc1-c1ccn(-c2ccccc2F)n1 | – | 10 µM (active)
35 | CC(=O)N1c2c(cc(Br)cc2S(=O)(=O)NCC2COc3ccccc3O2)CC1C (centres undefined) | – | 7.94 µM (active)
36 | C/C(CCN1CCCc2nc(C)c(C)cc21)=N\OC[C@@H](O)COCc1ccco1 | – | 3.98 µM (active)
37 | CC(C)NCC[C@@H](O)c1cc2ccccc2o1 | -4.13% [at 11.4 µM] (inactive) | –
38 | Cc1cc2c(c(=O)o1)[C@H](O)[C@H]1O[C@@H]1C2=O | -24.9% [at 11.4 µM] (inactive) | –
39 | OCCNc1ncnc2c1ncn2[C@@H]1O[C@@H](CO)[C@H](O)[C@@H]1O | -9.88% [at 11.4 µM] (inactive) | –
40 | COc1cccc(-c2nccc(-n3ccnc3)n2)c1 | – | 1 µM (active)

Row | Compound | activity, negative = inhibition | AC50
41 | COc1cccc(Cn2c(=O)c(-c3cc(F)cc(F)c3)nc3cnc(N4CCN(C)CC4)nc32)c1 | – | 25.1 µM (active)
42 | CO[C@H]1COC(=O)[C@H]2CCCN2C(=O)[C@@H](C)COC(=O)C/C=C\[C@@H]1C | -39.8% [at 11.4 µM] (inactive) | –
43 | COc1ccccc1CNC(=O)CCCn1c(=O)c2ccccc2n(CC(=O)NC2CCCC2)c1=O | – | 4.47 µM (active)
44 | Cc1ccc(S(=O)(=O)Nc2ccccc2C(=O)c2ccc(C)c(C)c2)cc1 | -2.65% [at 11.4 µM] (inactive) | –
45 | O=C(O)C[C@H]1OCC=C2C[N@@+]3([O-])CC[C@]45c6ccccc6N[C@@H]4[C@@H]1[C@H]2C[C@H]53 | -0.0687% [at 11.4 µM] (inactive) | –
46 | Cc1ccc(N(Cc2ccccc2)Cc2ccccc2)cc1 | -22.6% [at 11.4 µM] (inactive) | –
47 | CCC(=O)NC(NCC1CCCO1)C(Cl)(Cl)Cl (centres undefined) | -9.79% (inactive) | –
48 | COc1ccc(C(=O)c2cnc3ccccc3c2-c2ccccc2)cc1 | – | 12.6 µM (active)
49 | CS(=O)(=O)N1CCC2(CCCN(c3ccncc3)C2)CC1 | -49.8% (inactive) | –
50 | CN[C@H](CC(=O)O)C(=O)O | 0.638% (inactive) | –
51 | Fc1ccc(Nc2nc(-c3ccoc3)nc3ccccc23)cc1 | – | 3.98 µM (active)
52 | CCOC(=O)c1c(C)[nH]c(C(=O)OCC(=O)NC2CCS(=O)(=O)C2)c1C (centres undefined) | -4.72% (inactive) | –
53 | Cc1cc(C)c(S(=O)(=O)Nc2ccccc2C(F)(F)F)c(C)c1 | – | 2.51 µM (active)
54 | O=C(O)CCCCCCCC(=O)O | 0.705% (inactive) | –
55 | CCn1c(CC(=O)Nc2ccc(C)cc2)nnc1SCC(=O)Nc1nc(C)cs1 | – | 7.94 µM (active)
56 | CCNc1ncc2nc(-c3ccccc3)c(=O)n(C)c2n1 | -26.1% (inactive) | –
57 | O=C(O)C[C@H](NC(=O)CP(=O)(O)O)C(=O)O.[NH-][C@@H]1CCCC[C@@H]1[NH-].[Pt] | -3.72% [at 11.4 µM] (inactive) | –
58 | Cc1cc(C)nc(Nc2n[nH]c(-c3cccc4ccccc34)n2)n1 | – | 14.1 µM (active)
59 | O=C(CSc1nnc(Cn2nnc3ccccc32)o1)Nc1cccc(Cl)c1 | – | 8.91 µM (active)
